This is an account of results in the supplement of paper PMC3484114.

± gives the standard deviation.

This assay concerns OVCAR-3-derived ovarian cancer stem-like cells (spheroids). As to the kind of experiment: cell growth relative to untreated control; higher = more growth (less inhibition). The conditions noted are these: 2.29 µM; 96 h. In a few lines: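 After trypsin dissociation, OVCAR-3 spheroid-derived stem-like cells were placed in ultra-low attachment 96-well plates at 50,000 cells/mL in stem cell medium and preincubated for 24 h. Treatment at 2.29 uM followed for 96 h at 37°C, 5% CO2, with 4 replicate wells per compound. A 4 h TOX8 resazurin fluorescence read (ex 560/em 590 nm) gave viability, from which percent growth relative to untreated wells was derived after blank subtraction and Grubbs outlier removal.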
`CC(C)(O)C=CC(=O)C(C)(O)C1C(O)CC2(C)C3CC=C4C(C=C(O)C(=O)C4(C)C)C3(C)C(=O)CC12C` (configuration not stated) registered a cell growth of 28.1 ± 6.1%. Next, `C[n+]1cc2cc(O)c(O)cc2c2ccc3cc(O)c(O)cc3c21.c1ccncc1`: 91.8 ± 23%.

Consider `COC(=O)C1C(O)C(C)C(O)C(C)/C=C\C=C(C)C(=O)Nc2c(C)c(OC(C)=O)c3c(c2O)C(=O)C(C)=C2OCOC(=C23)C(C)=CC(C)(O)C(O)C(C)C1O` (configuration not stated), for which the cell growth stood at 84.9 ± 18%.

The molecule `CC1=C(N2CC2)C(=O)C(CO)=C(N2CC2)C1=O` had a cell growth of 9 ± 3.5%. In the case of `COc1cccc2c1C(=O)c1c(O)c3c(c(O)c1C2=O)C[C@@](O)(C(C)=O)C[C@@H]3O[C@H]1C[C@H](N(Cc2ccccc2)Cc2ccccc2)[C@H](O)[C@H](C)O1` it was 62.8 ± 11%; in that of `CC(=O)O[C@H]1C(=O)[C@@]2(C)[C@H]([C@H](OC(=O)c3ccccc3)[C@]3(O)C[C@H](O)C(C)=C1C3(C)C)[C@]1(OC(C)=O)CO[C@@H]1C[C@@H]2O`, 123 ± 26%.

`CC[PH+](CC)CC.[Cl][Au]`: the cell growth was determined as 103 ± 27%.

`CCC[CH2][Pb]([Cl])([CH2]CCC)[CH2]CCC`: the cell growth came out at 5.1 ± 5.5%.

In turn, `C[Si](C)(CN)CN.[Cl][Pt][Cl]` gave a cell growth of 137 ± 53%. The molecule `C1CCNCC1.S=C(S)N1CCCCC1` registered a cell growth of 36.2 ± 3.5%.

For `O=C1OC(c2ccccc2)=N/C1=C\c1ccc(N(CCCl)CCCl)cc1`, the cell growth was determined as 64.5 ± 12%. In the case of `[Cl][Cd][Cl]` it was 87.6 ± 51%; in that of `CCC(=O)OC1CCn2c1nc1c2C(=O)C(C)=C(N2CC2)C1=O` (configuration not stated), 130 ± 34%.

With `C1CN1c1nc(N2CC2)nc(N2CC2)n1`, the cell growth amounted to 129 ± 82%. The molecule `CC[C@@]1(O)C[C@H](O)c2c(O)c3c(c(O)c2[C@H]1C(=O)OC)C(=O)c1cccc(O)c1C3=O` displayed a cell growth of 49.5 ± 20%.

`N#Cc1cn([C@@H]2O[C@H](CO)[C@@H](O)[C@H]2O)c2ncnc(N)c12` came in with a cell growth of 8.9 ± 3.4%. In the case of `COc1ccc(O)c2c(=O)c3c(OC)cc4c(c3oc12)[C@@H]1C=CO[C@@H]1O4` it was 90.1 ± 25%; in that of `CC(=O)OC1C(O)C(C)OC(OC2C(OC(=O)C3CCC4C(C3)OC3(CC(OC(=O)/C=C/c5ccccc5)C(C)CO3)C43CO3)OC(C)C(O)C2OC(C)=O)C1O` (configuration not stated), 5.3 ± 3.2%; in that of `CC[C@](C)(O)C(=O)O[C@H]1C(=O)O[C@@H]2C[C@H]3C(C)=CC(=O)[C@@H](O)[C@]3(C)[C@H]3C4(O)OC[C@]32[C@@H]1[C@@H](C)[C@H]4O`, 35.2 ± 15%. `COc1ccc(C[C@@H]2NC[C@@H](O)[C@@H]2OC(C)=O)cc1` came in with a cell growth of 94.2 ± 33%. As for `C=Cc1cc(OC)c2c(c1)c(=O)oc1c2cc(OC)c2c(O)ccc(C3OC(C)C(O)C(C)(O)C3O)c21` (configuration not stated), the cell growth was 8.6 ± 6%. Molecule `O=C1NC(=S)NC(=O)C1C(=O)Nc1ccccc1` registered a cell growth of 23.7 ± 5.9%. Molecule `COC(=O)C1=C(C(=O)OC)SC2(S1)C(C(=O)OC)=C(C(=O)OC)Sc1c2ssc1=O` had a cell growth of 60.2 ± 8.6%. The molecule `CC(=O)O[C@H]1C[C@H](O[C@H]2[C@@H](O)C[C@H](O[C@H]3[C@@H](O)C[C@H](O[C@H]4CC[C@@]5(C)[C@H](CC[C@@H]6[C@@H]5CC[C@]5(C)[C@@H](C7=CC(=O)OC7)CC[C@]65O)C4)O[C@@H]3C)O[C@@H]2C)OC(C)[C@H]1O[C@@H]1O[C@H](CO)[C@@H](O)[C@H](O)[C@H]1O` (some centres not stated) registered a cell growth of 21.7 ± 8.3%. Next, `CC(C)C(NC(=O)C(C(C)C)N(C)C)C(=O)N(C)C(C(=O)N1CCCC1C(=O)N1CCCC1C(=O)NCc1ccccc1)C(C)C` (configuration not stated): 24.5 ± 8.1%; `COc1cc([C@@H]2c3cc4c(c(O)c3C[C@H]3COC(=O)[C@@H]32)OCO4)cc(OC)c1OC`: 31.1 ± 4.7%. As for `C[C@@H]1CC[C@@]2(OC1)O[C@H]1CC3[C@@H]4CC=C5C[C@@H](O[C@@H]6O[C@H](CO)[C@@H](O[C@@H]7O[C@@H](C)[C@H](O[C@@H]8O[C@@H](C)[C@H](O)[C@@H](O)[C@@H]8O)[C@@H](O)[C@H]7O)[C@H](O)[C@H]6O[C@@H]6O[C@@H](C)C(O)[C@@H](O)[C@H]6O)CC[C@]5(C)[C@H]4CC[C@]3(C)[C@H]1[C@@H]2C` (some centres not stated), the cell growth came out at 8.03 ± 3.1%.

The molecule `C[n+]1ccc(-c2cc[n+](C)cc2)cc1` registered a cell growth of 101 ± 11%. As for `CN(C)C(=S)SSC(=S)N(C)C`, the cell growth turned out to be 103 ± 17%. Next, `N[C@@H](CN(O)N=O)C(=O)O`: 105 ± 19%; `CC(=O)[O][Pb]([O]C(C)=O)([c]1ccccc1)[c]1ccccc1`: 80.2 ± 14%; `CC[C@@]1(O)C[C@H](O[C@H]2C[C@H](N(C)C)[C@H](O[C@H]3C[C@@H]4O[C@H]5CC(=O)[C@H](C)O[C@H]5O[C@@H]4[C@H](C)O3)[C@H](C)O2)c2c(cc3c(c2O)C(=O)c2c(O)ccc(O)c2C3=O)[C@H]1C(=O)OC`: 11 ± 3.4%.
